Of roughly 21,000 targets only a part is listed; those with the largest changes were picked by preference.
Compound: CC1Cc2ccccc2N1C(=O)C1CCCN(C1)C(=O)CCl (mixture of isomers) [TRIM25 ligand 11 (diastereomer mixture)]
Assay: probe-labelled cysteine peptide fold change vs DMSO (competition) (log2 fold change); higher = less target engagement (more negative = stronger competition)
Settings: THP-1, incubation time: 4 h
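Further: competitive chemoproteomic profiling in live THP-1 cells with an iodoacetamide desthiobiotin (IA-DTB) probe, comparing probe-labelled peptide intensities in compound-treated cells against DMSO-treated controls.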

MYADM_Q96S97_279_SRDVSCSR (UniProt Q96S97)
probe-labelled cysteine peptide fold change (10 µM): 1.04 | probe-labelled cysteine peptide fold change (50 µM): 1.29

NAPA_P54920_103_KADPQEAINCLMR (UniProt P54920)
probe-labelled cysteine peptide fold change (10 µM): 0.0661 | probe-labelled cysteine peptide fold change (50 µM): 0.0556

LSS_P48449_484_LCDAVAVLLNMR (UniProt P48449)
probe-labelled cysteine peptide fold change (10 µM): -0.0996 | probe-labelled cysteine peptide fold change (50 µM): -0.128

MICAL2_O94851_1059_PHFIHCK (UniProt O94851)
UniProt O94851, sequence (O94851 whole entry, looked up): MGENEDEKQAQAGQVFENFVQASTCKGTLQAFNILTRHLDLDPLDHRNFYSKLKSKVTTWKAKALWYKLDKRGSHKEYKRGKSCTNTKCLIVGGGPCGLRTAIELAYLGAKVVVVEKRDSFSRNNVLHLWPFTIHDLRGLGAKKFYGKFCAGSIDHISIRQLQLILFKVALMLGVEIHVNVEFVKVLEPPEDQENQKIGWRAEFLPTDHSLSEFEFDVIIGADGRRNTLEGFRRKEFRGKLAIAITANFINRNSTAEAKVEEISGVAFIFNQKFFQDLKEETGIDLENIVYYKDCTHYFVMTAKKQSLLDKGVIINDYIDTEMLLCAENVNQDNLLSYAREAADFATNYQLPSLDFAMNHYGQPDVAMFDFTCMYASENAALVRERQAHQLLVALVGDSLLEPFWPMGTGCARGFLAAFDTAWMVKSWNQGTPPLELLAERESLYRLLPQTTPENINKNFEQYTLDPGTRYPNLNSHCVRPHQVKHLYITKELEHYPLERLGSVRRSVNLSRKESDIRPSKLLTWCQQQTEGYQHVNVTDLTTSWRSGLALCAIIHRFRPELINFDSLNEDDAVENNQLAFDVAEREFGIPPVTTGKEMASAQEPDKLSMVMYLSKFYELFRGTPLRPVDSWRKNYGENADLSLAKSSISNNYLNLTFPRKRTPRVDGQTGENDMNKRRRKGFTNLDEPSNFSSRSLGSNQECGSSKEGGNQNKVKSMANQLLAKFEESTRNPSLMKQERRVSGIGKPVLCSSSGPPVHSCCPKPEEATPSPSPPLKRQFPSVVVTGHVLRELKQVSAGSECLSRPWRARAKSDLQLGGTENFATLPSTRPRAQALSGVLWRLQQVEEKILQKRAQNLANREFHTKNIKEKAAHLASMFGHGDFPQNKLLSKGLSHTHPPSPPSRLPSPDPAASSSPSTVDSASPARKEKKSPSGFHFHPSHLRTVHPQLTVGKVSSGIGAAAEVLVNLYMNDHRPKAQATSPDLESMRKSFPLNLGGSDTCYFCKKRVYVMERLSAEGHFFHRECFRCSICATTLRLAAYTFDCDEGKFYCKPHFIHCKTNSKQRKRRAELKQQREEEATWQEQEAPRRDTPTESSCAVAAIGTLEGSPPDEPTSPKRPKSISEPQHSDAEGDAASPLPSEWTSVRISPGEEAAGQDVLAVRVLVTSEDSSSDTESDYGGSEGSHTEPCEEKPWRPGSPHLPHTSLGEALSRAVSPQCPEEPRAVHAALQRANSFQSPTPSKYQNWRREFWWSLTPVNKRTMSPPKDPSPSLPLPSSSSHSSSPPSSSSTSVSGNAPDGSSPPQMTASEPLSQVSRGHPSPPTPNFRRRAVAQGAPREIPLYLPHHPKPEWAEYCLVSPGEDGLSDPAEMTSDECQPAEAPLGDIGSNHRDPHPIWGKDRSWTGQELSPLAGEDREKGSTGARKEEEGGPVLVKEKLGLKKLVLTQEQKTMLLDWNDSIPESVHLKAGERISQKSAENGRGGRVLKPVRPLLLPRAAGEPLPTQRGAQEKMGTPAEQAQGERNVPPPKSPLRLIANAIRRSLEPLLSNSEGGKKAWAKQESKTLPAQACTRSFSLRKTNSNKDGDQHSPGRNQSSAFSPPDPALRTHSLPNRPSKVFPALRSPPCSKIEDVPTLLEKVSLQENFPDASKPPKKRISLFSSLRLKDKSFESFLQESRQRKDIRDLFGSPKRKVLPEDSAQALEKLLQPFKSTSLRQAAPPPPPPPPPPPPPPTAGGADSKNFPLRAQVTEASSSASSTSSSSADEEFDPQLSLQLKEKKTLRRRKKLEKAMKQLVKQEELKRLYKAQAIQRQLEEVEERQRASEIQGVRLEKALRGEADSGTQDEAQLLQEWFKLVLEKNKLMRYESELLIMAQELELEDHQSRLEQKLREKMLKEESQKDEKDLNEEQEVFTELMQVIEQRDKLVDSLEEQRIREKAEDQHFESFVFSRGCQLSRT
probe-labelled cysteine peptide fold change (10 µM): 0.00568 | probe-labelled cysteine peptide fold change (50 µM): 0.0284

NAPA_P54920_212+215_AALCHFCIDMLNAK (UniProt P54920)
probe-labelled cysteine peptide fold change (10 µM): -0.0124 | probe-labelled cysteine peptide fold change (50 µM): 0.149

MECP2_P51608_429_GGSLESDGCPKEPAK (UniProt P51608)
probe-labelled cysteine peptide fold change (10 µM): -0.274 | probe-labelled cysteine peptide fold change (50 µM): -0.613

NAA25_Q14CX7_339_SQGCNDEYK (UniProt Q14CX7)
probe-labelled cysteine peptide fold change (10 µM): 0.0881 | probe-labelled cysteine peptide fold change (50 µM): -0.0602

MED1_Q15648_302_WTPSFSSITSANSVDLPACFFLK (UniProt Q15648)
probe-labelled cysteine peptide fold change (10 µM): -0.00458 | probe-labelled cysteine peptide fold change (50 µM): 0.123

MDN1_Q9NU22_4604_HLFFSQSCSLLVR (UniProt Q9NU22)
probe-labelled cysteine peptide fold change (10 µM): 0.142 | probe-labelled cysteine peptide fold change (50 µM): 0.423

NAA10_P41227_17+21_NARPEDLMNMQHCNLLCLPENYQMK (UniProt P41227)
probe-labelled cysteine peptide fold change (10 µM): -0.0777 | probe-labelled cysteine peptide fold change (50 µM): -0.156

MRM3_Q9HC36_309_ASDHGWVCDQR (UniProt Q9HC36)
UniProt Q9HC36, sequence (Q9HC36 whole entry, looked up): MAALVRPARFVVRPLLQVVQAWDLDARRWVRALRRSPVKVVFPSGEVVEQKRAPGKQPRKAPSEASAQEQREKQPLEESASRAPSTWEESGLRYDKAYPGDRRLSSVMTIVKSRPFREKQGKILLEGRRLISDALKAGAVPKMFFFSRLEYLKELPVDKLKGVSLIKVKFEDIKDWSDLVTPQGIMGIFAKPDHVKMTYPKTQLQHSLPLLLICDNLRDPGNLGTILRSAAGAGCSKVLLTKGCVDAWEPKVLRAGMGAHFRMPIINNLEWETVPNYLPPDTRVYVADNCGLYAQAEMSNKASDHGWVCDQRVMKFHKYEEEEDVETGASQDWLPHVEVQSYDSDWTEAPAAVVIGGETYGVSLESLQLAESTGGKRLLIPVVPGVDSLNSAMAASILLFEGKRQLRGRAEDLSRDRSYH
probe-labelled cysteine peptide fold change (10 µM): 0.135 | probe-labelled cysteine peptide fold change (50 µM): -0.1

MAP4K1_Q92918_334+335_SSSLGIPDADCCR (UniProt Q92918)
probe-labelled cysteine peptide fold change (10 µM): -0.0222 | probe-labelled cysteine peptide fold change (50 µM): -0.126

MRC2_Q9UBG0_201_YDNQWFHGCTSTGR (UniProt Q9UBG0)
probe-labelled cysteine peptide fold change (10 µM): -0.768 | probe-labelled cysteine peptide fold change (50 µM): -1.05

MORC3_Q14149_744_ETCHQSTETDAVFLLESINGK (UniProt Q14149)
probe-labelled cysteine peptide fold change (10 µM): 0.143 | probe-labelled cysteine peptide fold change (50 µM): -0.605

MED15_Q96RN5_618_QQYLCQPLLDAVLANIR (UniProt Q96RN5)
probe-labelled cysteine peptide fold change (10 µM): -0.00606 | probe-labelled cysteine peptide fold change (50 µM): 0.36

NACC1_Q96RE7_178_VKTEQQESDSVQCMPVAK (UniProt Q96RE7)
UniProt Q96RE7, sequence (Q96RE7 whole entry, looked up): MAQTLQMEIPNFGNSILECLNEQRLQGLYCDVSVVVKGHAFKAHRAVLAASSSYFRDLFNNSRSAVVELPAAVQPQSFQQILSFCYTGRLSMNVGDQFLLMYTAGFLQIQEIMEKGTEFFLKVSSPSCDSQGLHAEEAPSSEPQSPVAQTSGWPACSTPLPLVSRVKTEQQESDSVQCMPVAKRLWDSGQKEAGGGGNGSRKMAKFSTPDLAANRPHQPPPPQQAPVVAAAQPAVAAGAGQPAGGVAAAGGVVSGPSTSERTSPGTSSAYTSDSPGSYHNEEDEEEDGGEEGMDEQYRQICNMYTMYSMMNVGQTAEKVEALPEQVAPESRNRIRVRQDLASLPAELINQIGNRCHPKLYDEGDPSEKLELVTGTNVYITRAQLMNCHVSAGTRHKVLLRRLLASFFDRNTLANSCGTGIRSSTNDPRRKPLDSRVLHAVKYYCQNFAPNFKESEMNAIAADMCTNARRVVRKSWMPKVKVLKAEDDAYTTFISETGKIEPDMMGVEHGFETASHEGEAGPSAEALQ
probe-labelled cysteine peptide fold change (10 µM): -0.28 | probe-labelled cysteine peptide fold change (50 µM): -0.426

LUC7L3_O95232_58_SDLGPCEK (UniProt O95232)
probe-labelled cysteine peptide fold change (10 µM): -0.0397 | probe-labelled cysteine peptide fold change (50 µM): -0.155

MRTO4_Q9UKD2_176_RGVVTLLSDYEVCK (UniProt Q9UKD2)
probe-labelled cysteine peptide fold change (10 µM): 0.091 | probe-labelled cysteine peptide fold change (50 µM): -0.0317

NAXD_Q8IW45_261_GERDILSNGQQVLVCSQEGSSR (UniProt Q8IW45)
probe-labelled cysteine peptide fold change (10 µM): 0.0581 | probe-labelled cysteine peptide fold change (50 µM): 0.131

MTMR3_Q13615_81_ESLVNVPLQLIESVECR (UniProt Q13615)
probe-labelled cysteine peptide fold change (10 µM): 0.553 | probe-labelled cysteine peptide fold change (50 µM): -0.00809

MCL1_Q07820_286_TINQESCIEPLAESITDVLVR (UniProt Q07820)
UniProt Q07820, sequence (Q07820 whole entry, looked up): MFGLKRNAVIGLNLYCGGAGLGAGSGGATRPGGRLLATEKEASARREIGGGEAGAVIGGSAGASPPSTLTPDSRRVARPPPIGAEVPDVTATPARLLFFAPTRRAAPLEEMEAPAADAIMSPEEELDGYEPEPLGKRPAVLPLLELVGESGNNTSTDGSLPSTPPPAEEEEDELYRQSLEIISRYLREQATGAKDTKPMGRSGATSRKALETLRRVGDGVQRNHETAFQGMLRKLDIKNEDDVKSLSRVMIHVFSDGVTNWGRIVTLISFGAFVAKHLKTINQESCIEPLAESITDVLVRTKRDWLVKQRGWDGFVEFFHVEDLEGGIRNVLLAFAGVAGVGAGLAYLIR
probe-labelled cysteine peptide fold change (10 µM): -0.36 | probe-labelled cysteine peptide fold change (50 µM): -0.583

MSTO1_Q9BUK6_232_LHFYVEECDYLQGFQILCDLHDGFSGVGAK (UniProt Q9BUK6)
probe-labelled cysteine peptide fold change (10 µM): 0.183 | probe-labelled cysteine peptide fold change (50 µM): -0.0331

MACF1_Q9UPN3_5309_DCDVQGLEHDMEEINAR (UniProt Q9UPN3)
probe-labelled cysteine peptide fold change (10 µM): 0.136 | probe-labelled cysteine peptide fold change (50 µM): -0.0387

MRPS34_P82930_93_SWLWQHDEPCYWR (UniProt P82930)
probe-labelled cysteine peptide fold change (10 µM): 0.0173 | probe-labelled cysteine peptide fold change (50 µM): 0.142

NAPA_P54920_84_HDAATCFVDAGNAFK (UniProt P54920)
probe-labelled cysteine peptide fold change (10 µM): 0.0886 | probe-labelled cysteine peptide fold change (50 µM): 0.00981

MVP_Q14764_515_ALCLLLGPDFFTDVITIETADHAR (UniProt Q14764)
UniProt Q14764, sequence (Q14764 whole entry, looked up): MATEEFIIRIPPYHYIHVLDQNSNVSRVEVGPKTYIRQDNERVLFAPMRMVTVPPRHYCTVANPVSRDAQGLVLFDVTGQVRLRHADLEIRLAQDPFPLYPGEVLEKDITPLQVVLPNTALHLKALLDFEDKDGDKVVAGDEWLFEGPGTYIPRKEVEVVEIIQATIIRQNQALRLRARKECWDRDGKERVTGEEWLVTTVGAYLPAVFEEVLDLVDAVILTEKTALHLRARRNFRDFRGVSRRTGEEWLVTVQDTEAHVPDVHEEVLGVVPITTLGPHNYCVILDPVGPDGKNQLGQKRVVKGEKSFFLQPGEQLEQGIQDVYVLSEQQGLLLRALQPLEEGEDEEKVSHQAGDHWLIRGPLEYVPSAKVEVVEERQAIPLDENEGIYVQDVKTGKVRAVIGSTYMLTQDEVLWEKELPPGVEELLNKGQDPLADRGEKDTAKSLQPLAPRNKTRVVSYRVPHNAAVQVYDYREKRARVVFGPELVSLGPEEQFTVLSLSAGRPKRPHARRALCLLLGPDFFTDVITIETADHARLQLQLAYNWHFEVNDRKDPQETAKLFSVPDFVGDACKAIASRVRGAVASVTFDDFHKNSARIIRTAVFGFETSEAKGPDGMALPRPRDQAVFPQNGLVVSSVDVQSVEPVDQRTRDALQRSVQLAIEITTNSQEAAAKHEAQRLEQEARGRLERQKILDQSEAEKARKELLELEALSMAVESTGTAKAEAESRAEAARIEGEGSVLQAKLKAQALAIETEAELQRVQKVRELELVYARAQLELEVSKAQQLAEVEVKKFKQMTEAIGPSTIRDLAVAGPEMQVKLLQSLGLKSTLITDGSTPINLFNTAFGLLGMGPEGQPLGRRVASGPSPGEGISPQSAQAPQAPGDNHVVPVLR
probe-labelled cysteine peptide fold change (10 µM): 0.505 | probe-labelled cysteine peptide fold change (50 µM): 0.893

NCAPG2_Q86XI2_776_NRECLLSAPR (UniProt Q86XI2)
probe-labelled cysteine peptide fold change (10 µM): -0.0525 | probe-labelled cysteine peptide fold change (50 µM): -0.00285

LTA4H_P09960_26_CSVDFTR (UniProt P09960)
probe-labelled cysteine peptide fold change (10 µM): -0.0535 | probe-labelled cysteine peptide fold change (50 µM): -0.00265

MT1E_P04732_50_CAQGCVCK<|>MT1F_P04733_50_CAQGCVCK<|>MT1B_P07438_50_CAQGCVCK<|>MT1L_Q93083_50_CAQGCVCK (UniProt Q93083+P07438+P04733+P04732)
probe-labelled cysteine peptide fold change (10 µM): -0.000901 | probe-labelled cysteine peptide fold change (50 µM): 0.116

MAD1L1_Q9Y6D9_662_LTSLYAEHPGDCLIFK (UniProt Q9Y6D9)
UniProt Q9Y6D9, sequence (Q9Y6D9 whole entry, looked up): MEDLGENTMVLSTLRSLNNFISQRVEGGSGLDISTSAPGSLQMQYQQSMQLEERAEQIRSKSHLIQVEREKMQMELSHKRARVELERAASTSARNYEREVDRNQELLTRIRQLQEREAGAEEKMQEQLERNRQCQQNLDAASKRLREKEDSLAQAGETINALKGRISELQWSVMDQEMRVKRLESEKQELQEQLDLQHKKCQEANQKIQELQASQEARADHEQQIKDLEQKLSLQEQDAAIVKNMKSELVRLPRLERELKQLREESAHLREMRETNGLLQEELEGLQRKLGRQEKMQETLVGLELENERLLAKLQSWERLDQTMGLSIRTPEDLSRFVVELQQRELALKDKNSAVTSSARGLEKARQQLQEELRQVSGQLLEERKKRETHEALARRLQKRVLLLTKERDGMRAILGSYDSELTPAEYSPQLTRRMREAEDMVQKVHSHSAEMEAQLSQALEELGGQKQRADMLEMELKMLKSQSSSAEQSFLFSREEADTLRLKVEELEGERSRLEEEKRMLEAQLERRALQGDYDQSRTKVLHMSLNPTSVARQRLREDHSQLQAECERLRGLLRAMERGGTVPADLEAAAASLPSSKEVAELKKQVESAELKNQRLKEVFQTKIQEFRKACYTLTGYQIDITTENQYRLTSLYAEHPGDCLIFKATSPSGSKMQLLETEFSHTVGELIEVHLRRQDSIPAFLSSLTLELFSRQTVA
probe-labelled cysteine peptide fold change (10 µM): 0.00589 | probe-labelled cysteine peptide fold change (50 µM): -0.0309

MAP10_Q9P2G4_605_TVDCSK (UniProt Q9P2G4)
probe-labelled cysteine peptide fold change (10 µM): -0.174 | probe-labelled cysteine peptide fold change (50 µM): -0.0642
